From PubChem BioAssay AID920 (The Scripps Research Institute Molecular Screening Center, 2007) come the findings set out here.

The whole screen tested about 200,000 compounds, of which about 700 (0.35%) were called active. This is one part of a sample in which actives are shown more often than they occur.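 The calls were made as follows: active = inhibition above a set limit, the mean inhibition across all tested compounds plus 3 SD (cut at about 34% in these data); inactive = the rest.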

The assay is described as follows: STAT1 signaling inhibitors, primary screen, cell-based, HTS, luciferase reporter (AID 920).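 Also: 0% = IFN-gamma with DMSO and 100% = IFN-gamma with 300 µM nifuroxazide.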 Particulars: NIH 3T3 STAT1-luciferase reporter, IFN-gamma, luminescence; at 5.5 µM; stronger effect = higher value. In general terms: In a reporter assay the amount or activity of a reporter protein is the signal.
Consider `CN(C)/C=C(\C=[N+](C)C)c1[nH]ncc1[N+](=O)[O-]`, for which the inhibition (as a rule, the relative decrease from the control value, in per cent) was -9.13% (inactive). For the compound `COc1cccc(-c2nc3ccc(N4CCN(C)CC4)cc3[nH]2)c1`, the inhibition was 63.1% (active). Then `Cc1nc2ccc(N3CCN(C)CC3)cc2nc1C`, with -26.2% (inactive). Then `COc1ccc(CCn2c(O)c(C=NCCCn3ccnc3)c(=O)[nH]c2=O)cc1OC`, with -4.43% (inactive); and `CN1CCN(c2cc(N3CCNCC3)ccc2[N+](=O)[O-])CC1`, with 12.4% (inactive).
